The results in this text go back to PubChem BioAssay.

A short description of test [1]: Wnt pathway potentiators raising nuclear beta-catenin – imaging, WNT3A-conditioned medium, mouse C2C12, NPC library, primary screen (AID 1117326). The settings on record: stronger effect = higher value.
Test [2] can be described thus: growth inhibition of GSK3B-pretreated HCT116 cells – cell-based, CellTiter-Glo, 0.2 to 20 µM (AID 1117336;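 active means compounds lowering colon cancer cell viability after pretreatment blocking the GSK3B kinase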). The note with it: HCT116 viability after GSK3B inhibitor, at 20 µM, stronger effect = higher value.
The nature of test [3]: inhibition of endothelial tube formation, primary screen, imaging, VEGF stimulated, CD31 staining, tube area, NPC library (AID 1117340;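 active means compound that reduces growth-factor-driven endothelial tube area in a mixed cell culture, no cutoff stated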). The note with it: VEGF-stimulated ADSC/ECFC co-culture, at 10 µM, stronger effect = higher value.
Test [4] is described as follows: HCT116 colon cancer cell growth inhibition, primary screen, CellTiter-Glo luminescence, NPC library (AID 1117342;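 active means compounds that lower survival of HCT116 colon cancer cells in the luminescence readout, no numeric limit stated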). The note with it: at 20 µM (top of the series).
The nature of test [5]: reduced SW480 viability measured with CellTiter-Glo, NPC library, primary (AID 1117343;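 active means compounds that lower viability of the colon cancer cells in the luminescence readout, with no numeric limit stated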). The settings on record: CellTiter-Glo luminescence; at 20 µM (top of the series) unless noted. On the technique in general: ATP-based viability assays read luminescence as a measure of living cells.
Test [6] can be described thus: NPC library primary testing for decreased DLD-1 cell viability via CellTiter-Glo (AID 1117346;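 active means compounds that lower survival of DLD-1 colon cancer cells in the luminescence readout, no cutoff given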). The settings on record: DLD-1 viability, CellTiter-Glo luminescence; at 20 µM (top of the series).
Test [7] is described as follows: stimulators of insulin release from INS-1E, primary screen, cell-based, 5 mM glucose, NPC library (AID 1117329;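 active means compound raises insulin release from rat beta cells at 5 mM glucose, no numeric limit stated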). The note with it: rat INS-1E insulin secretion, at 10 µM, stronger effect = higher value.
Test [8] can be described thus: GLP1 release stimulators, primary, NCI-H716, NPC library (AID 1117341;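 active means compound raises GLP1 secretion from the human gut endocrine cells, with no numeric limit stated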). The settings on record: NCI-H716 cells, at 10 µM, stronger effect = higher value.
A short description of test [9]: viability loss with induced miR-34 in A549 – imaging, A549 dox-inducible miR-34, nuclei and caspase counts, primary screen (AID 1347080;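 active means compounds whose cell count with miR-34 switched on is under 0.7 times the count with it off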). The note with it: A549 miR-34 inducible, Hoechst nuclei count, 48 h.
Test [10] can be described thus: blockers of cellular phospholipid synthesis – cell-based, LOPAC library, screen 4, primary screen (AID 1347384; call rule not given here). The settings on record: animal cells, phospholipid biosynthesis inhibition screen; at 10 µM.
Test [11] can be described thus: MELAS cybrid and Rieske KO viability enhancers – cell-based, MELAS cybrids, Rieske KO mouse fibroblasts, CellTiter-Glo, primary screen (AID 1508586;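 active means mean z-score across replicates of 1.96 or higher in either the MELAS or the Rieske mutant cell line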;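 further: z relative to plate mean and SD of compound and empty wells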). The settings on record: low glucose.
A short description of test [12]: galactose survival enhancers in mitochondrial complex I cybrids – cell-based, galactose medium, ATP luminescence, primary screen (AID 1645843;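 active means z-score of at least 1.8 in each of two replicates, scored against plate mean and spread of sample wells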;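 further: positive z means more ATP and so rescue of galactose-driven cybrid death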). The note with it: complex I mutant cybrid cells, 72 h, stronger effect = higher value.
The nature of test [13]: compounds altering viability of human ES cells (AID 493140; call rule not given here;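 further: cells exposed to compounds for four days before counting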). The note with it: human embryonic stem cell survival screen; stronger effect = higher value.
Test [14] can be described thus: compounds altering Cy5-DNA-NS3h complex signal – biochemical, LOPAC1280, artefact control for HCV NS3 helicase inhibitor project (AID 687037; call rule not given here). The settings on record: Cy5-DNA-NS3h complex fluorescence interference counterscreen. Background: Counterscreens check selectivity or assay interference.
Test [15] has as its target 6-phosphogluconate dehydrogenase, decarboxylating (Homo sapiens) (UniProt P52209). Nature of the test: inhibition of human phosphogluconate dehydrogenase – biochemical, recombinant enzyme, NADPH absorbance, primary screen (AID 1159550;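 active means at least 20% inhibition of 6-phosphogluconate dehydrogenase activity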). The settings on record: recombinant 6PGD, NADPH absorbance 341 nm; at 10 µM; stronger effect = higher value.
Test [16] in a line: modulation of C. elegans fzo-1 (AID 1259413; call rule not given here;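 further: fzo-1 mutant C. elegans worms in liquid wells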). The note with it: C. elegans fzo-1 modulator screen, mean read-out; stronger effect = higher value.
The nature of test [17]: EMT-state selective cytotoxicity in co-culture – imaging, PC-3E GFP, TEM4-18 mCherry, primary screen (AID 1345086;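 active means compounds killing one labelled cell type while sparing the other, by normalised counts and ratio limits, not self-fluorescent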;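 further: cells exposed to compound for 72 h before imaging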;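 on red/green cell ratio (normalised): normalised mesenchymal count divided by normalised epithelial count so high means epithelial killing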). The settings on record: PC-3E GFP / TEM4-18 mCherry co-culture, imaging cell counts, at 1 µM.
Test [18] has as its target NAD(+) hydrolase SARM1 (Homo sapiens) (UniProt Q6SZW1). Nature of the test: blocking NAD cleavage by SARM1 SAM-TIR – cell lysate, NAD-Glo luminescence (AID 1508614;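 active means compound whose remaining NAD level is above about 45 nM, limit read from the data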). The settings on record: SAM-TIR HEK293T lysate NADase, at 1 µM, stronger effect = higher value.
Test [19] concerns the target Mitogen-activated protein kinase 7 (Homo sapiens) (UniProt Q13164). Nature of the test: Gal4-ERK5 driven luciferase induction – cell-based, HTS, primary screen (AID 1508626;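 active means luciferase signal above three times the same-plate solvent-only control wells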;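 further: luciferase driven by Gal4-ERK5 fusion binding five Gal4 sites before minimal TATA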). The note with it: HeLa Gal4-ERK5 transactivation, 18 h, at 5 µM, stronger effect = higher value.
Setting [20] is: stronger effect = lower value, cell number ratio, induced over uninduced.
Where [21] appears, read: measured here: relative caspase fold change +Dox/-Dox.
The mark [22] stands for this setting: measured here: total cells with miR-34 induction, stronger effect = lower value.
Setting [23] is: measured here: total cells without miR-34 induction.

Values joined by “and” are separate entries in the source; they are usually repeats but may differ in a detail not shown here. Equal values may be shown once. Active and inactive are the calls of the source. Unless noted, no stated cut-off is given here; in the data, active means nuclear beta-catenin stimulation mostly above about 4.2% (no sharp cut-off); inactive means mostly below about 10%.

6-phosphogluconate dehydrogenase, decarboxylating (Homo sapiens), sequence (P52209 whole entry, looked up): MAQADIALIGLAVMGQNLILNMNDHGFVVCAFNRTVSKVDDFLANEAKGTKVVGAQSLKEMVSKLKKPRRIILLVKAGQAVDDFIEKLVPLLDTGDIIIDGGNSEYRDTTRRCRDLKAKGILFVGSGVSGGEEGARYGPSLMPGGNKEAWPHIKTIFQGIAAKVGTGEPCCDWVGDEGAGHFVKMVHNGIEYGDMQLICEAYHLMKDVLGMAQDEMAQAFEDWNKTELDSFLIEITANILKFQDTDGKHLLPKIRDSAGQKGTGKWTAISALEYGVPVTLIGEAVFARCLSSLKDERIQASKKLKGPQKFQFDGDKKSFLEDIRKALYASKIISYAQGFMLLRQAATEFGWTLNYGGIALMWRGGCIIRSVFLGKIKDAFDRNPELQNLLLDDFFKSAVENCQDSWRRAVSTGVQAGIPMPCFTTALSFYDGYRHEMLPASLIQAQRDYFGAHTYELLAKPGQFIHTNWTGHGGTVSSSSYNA
Mitogen-activated protein kinase 7 (Homo sapiens), sequence (Q13164 whole entry, looked up, the tested form may be a part): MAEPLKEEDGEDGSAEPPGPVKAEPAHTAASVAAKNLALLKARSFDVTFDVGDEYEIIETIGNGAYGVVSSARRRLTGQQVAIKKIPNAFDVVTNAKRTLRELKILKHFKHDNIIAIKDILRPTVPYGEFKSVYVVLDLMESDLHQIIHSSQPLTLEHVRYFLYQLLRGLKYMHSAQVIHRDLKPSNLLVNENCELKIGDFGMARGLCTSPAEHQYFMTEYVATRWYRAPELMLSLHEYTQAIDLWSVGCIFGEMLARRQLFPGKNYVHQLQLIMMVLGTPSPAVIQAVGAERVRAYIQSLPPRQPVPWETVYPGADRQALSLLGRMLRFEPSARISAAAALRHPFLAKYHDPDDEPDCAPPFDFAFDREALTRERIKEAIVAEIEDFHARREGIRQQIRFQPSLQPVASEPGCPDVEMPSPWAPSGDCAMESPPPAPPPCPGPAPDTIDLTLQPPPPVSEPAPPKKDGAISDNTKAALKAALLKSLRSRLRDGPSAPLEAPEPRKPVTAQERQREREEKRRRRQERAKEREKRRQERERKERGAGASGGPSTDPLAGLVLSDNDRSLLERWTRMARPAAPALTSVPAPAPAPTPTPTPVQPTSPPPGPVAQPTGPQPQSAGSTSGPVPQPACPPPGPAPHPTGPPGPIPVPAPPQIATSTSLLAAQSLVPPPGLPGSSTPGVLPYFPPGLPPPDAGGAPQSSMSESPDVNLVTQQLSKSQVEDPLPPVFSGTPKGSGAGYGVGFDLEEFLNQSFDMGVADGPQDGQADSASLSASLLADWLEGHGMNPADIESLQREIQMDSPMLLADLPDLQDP
NAD(+) hydrolase SARM1 (Homo sapiens), sequence (Q6SZW1 whole entry, looked up, the tested form may be a part): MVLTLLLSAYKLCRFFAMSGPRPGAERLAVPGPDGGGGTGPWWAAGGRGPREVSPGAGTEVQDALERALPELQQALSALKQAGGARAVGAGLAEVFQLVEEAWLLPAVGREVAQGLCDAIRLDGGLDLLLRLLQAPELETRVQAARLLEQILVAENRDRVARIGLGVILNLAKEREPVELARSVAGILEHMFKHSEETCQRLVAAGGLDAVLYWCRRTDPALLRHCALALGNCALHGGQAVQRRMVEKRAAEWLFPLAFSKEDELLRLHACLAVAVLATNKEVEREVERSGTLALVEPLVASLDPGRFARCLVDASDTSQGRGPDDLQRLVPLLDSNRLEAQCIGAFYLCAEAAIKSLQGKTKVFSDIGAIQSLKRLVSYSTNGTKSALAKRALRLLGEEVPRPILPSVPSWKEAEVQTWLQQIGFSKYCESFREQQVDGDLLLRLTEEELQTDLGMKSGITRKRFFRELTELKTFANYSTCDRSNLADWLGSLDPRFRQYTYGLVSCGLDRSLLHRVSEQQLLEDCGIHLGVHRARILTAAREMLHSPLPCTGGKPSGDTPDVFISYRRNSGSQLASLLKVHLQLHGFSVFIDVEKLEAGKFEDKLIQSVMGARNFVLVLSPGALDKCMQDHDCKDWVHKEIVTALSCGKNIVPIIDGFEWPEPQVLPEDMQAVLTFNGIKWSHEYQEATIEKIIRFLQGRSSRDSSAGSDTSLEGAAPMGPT

For the compound `Cc1c(N)cccc1C(F)(F)F`, the nuclear beta-catenin stimulation in test [1] (at 10 µM) is 0.9% (inactive); in test [1] (stimulation, at 2 µM) it was 5.4%. Moreover, the viability decrease in test [2] was 2.8% (inactive). In addition, in test [3], the tube area decrease is 5.6% (inactive). The inhibition of viability in test [4] is 11.2% (inactive). Further, the values for the viability decrease (inhibition) in [5] and in test [6] were 1.3% (inactive) and 6.9% (inactive), respectively.

As to `CC1CCC(C(C)C)C(OC(=O)c2ccccc2O)C1` (centres undefined), the nuclear beta-catenin stimulation in test [1] (at 10 µM) is -1.1% (inactive); in [1] (stimulation, at 2 µM), -2.6%. Also, in test [7], the insulin secretion stimulation is -1% (inactive). In addition, the GLP1 secretion stimulation in test [8] is -8.7% (inactive).

`CNS(=O)(=O)CCc1ccc2[nH]cc(C3CCN(C)CC3)c2c1`: the nuclear beta-catenin stimulation in [1] (at 10 µM) was 0.7% (inactive); in [1] (stimulation, at 2 µM) it was 0.4%. Moreover, the insulin secretion stimulation in [7] was 0.5% (inactive). Moreover, in [8], the GLP1 secretion stimulation was -4.5% (inactive). The fold change in test [9] (setting [20]) was 1.03 (inactive) and 0.889 (inactive); in test [9] (setting [21]), 0.856 and 0.863. In addition, the cell count in test [9] (setting [22]) was 10300 and 7800; in [9] (setting [23]), 9960 and 8780. For the same compound, the compound was called inactive in test [10]. Besides, the z-score in [11] (MELAS cybrid survival, CellTiter-Glo 48 h, stronger effect = higher value) was -0.419 (inactive); in test [11] (Rieske KO mouse fibroblast survival, CellTiter-Glo 72 h), 0.51; in [12] it was -0.035 (inactive).

For the compound `O=C(NC1CCN(CCc2c[nH]c3ccccc23)CC1)c1ccccc1`, the nuclear beta-catenin stimulation in test [1] (at 10 µM) is 1% (inactive); in test [1] (stimulation, at 2 µM), 2%. Further, in test [7], the insulin secretion stimulation is 1.25% (inactive). Further, in [8], the GLP1 secretion stimulation is -4.5% (inactive).

On to `CCCCCCCCCCCCCCCC(=O)OCC=C(C)C=CC=C(C)C=CC1=C(C)CCCC1(C)C`, for which the nuclear beta-catenin stimulation in [1] (at 10 µM) was -1.5% (inactive); in [1] (stimulation, at 2 µM), -0.3%. For the same compound, in [7], the insulin secretion stimulation is 1.2% (inactive). In addition, the GLP1 secretion stimulation in test [8] was 2.7% (inactive).

In the case of `Cc1cccc(C)c1NC(=O)CC12CCCN1CCC2`, the nuclear beta-catenin stimulation was 4.2% (inactive) in test [1] (at 10 µM) and 1.3% in test [1] (stimulation, at 2 µM). For the same compound, in test [7], the insulin secretion stimulation was 0.3% (inactive). In addition, the GLP1 secretion stimulation in test [8] is 5% (inactive).

As for `CCCCCCCCCCCCCCCCCCOP(=O)([O-])OC1CC[N+](C)(C)CC1`, the nuclear beta-catenin stimulation in [1] (at 10 µM) is -0.8% (inactive); in test [1] (stimulation, at 2 µM) it was -1%. The insulin secretion stimulation in [7] is 0.3% (inactive). In addition, the GLP1 secretion stimulation in test [8] is 0.4% (inactive).

Consider `CC(C)=CCCC(C)=CCCC(C)=CCCC=C(C)CCC=C(C)CCC=C(C)C`, for which the nuclear beta-catenin stimulation in test [1] (at 10 µM) is -0.4% (inactive); in test [1] (stimulation, at 2 µM), 1.7%. For the same compound, the insulin secretion stimulation in test [7] was 0.6% (inactive). Further, in [8], the GLP1 secretion stimulation was -1.9% (inactive).

Take `CCOC(=O)[C@H](CCc1ccccc1)N[C@@H](C)C(=O)N1C(=O)N(C)C[C@H]1C(=O)O`: the nuclear beta-catenin stimulation was 0% (inactive) in [1] (at 10 µM) and -1.6% in test [1] (stimulation, at 2 µM). In addition, the insulin secretion stimulation in test [7] was 0% (inactive). Moreover, the GLP1 secretion stimulation in test [8] is 2% (inactive).

As for `CN/C(=C\[N+](=O)[O-])NCCSCc1ccc(CN(C)C)o1`, the survival in test [13] is 19.6 (inactive). Further, the fluorescence ratio (interference) in [14] was 0.9 (inactive). In addition, the insulin secretion stimulation in test [7] was -1% (inactive). For the same compound, in [2], the viability decrease was -7.5% (inactive). For the same compound, the tube area decrease in [3] is 7% (inactive). Also, in [8], the GLP1 secretion stimulation was -1.4% (inactive). For the same compound, in test [4], the inhibition of viability is 2.23% (inactive). In addition, the viability decrease (inhibition) in [5] was -25.8% (inactive); in [6], -22.7% (inactive). Also, the inhibition in test [15] was -3.38% (inactive). Further, the mean signal in test [16] is 267 (inactive). For the same compound, the red/green cell ratio (normalised) in test [17] (actives lie on both sides, counts scaled to control wells, 1 = unselective) is 1.01 (inactive). In addition, the normalised cell number in test [17] (measured here: epithelial PC-3E GFP cell survival) came to 1.03; in test [17] (measured here: mesenchymal TEM4-18 mCherry cell survival), 1.04. Moreover, the fold change in test [9] (setting [20]) was 0.934 (inactive) and 0.989 (inactive) and 0.926 (inactive); in test [9] (setting [21]) it was 0.757 and 2.23 and 4.08. Also, the cell count is 10600 and 10300 and 12000 in test [9] (setting [22]); 11300 and 10400 and 13000 in test [9] (setting [23]). Moreover, the compound was classed as inactive in test [10]. For the same compound, the remaining NAD in [18] is 10 nM (inactive). Besides, the luciferase signal in [19] is 28 AU (inactive). For the same compound, in [12], the z-score is 0.37 (inactive) and -0.285 (inactive).

As a reminder, the inhibition is the relative decrease from the control value, in per cent.
